Source: PMC5540273 (PLoS ONE, 2017)

These compounds were tested on KIT. Details: concentration: 1 μM, replicates: in singlicate; n = 1.
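Also: KINOMEscan kinase panel screen.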

| SMILES | %Inh |
| --- | --- |
| CN1C(=O)C(Nc2ccc(Cl)c(C(=O)O)c2)=C(c2ccc(Cl)cc2)C1=O [SB-404290] | 1% |
| Cc1nnc(-c2ccc3occ(-c4ccc(S(C)=O)cc4)c3c2)[nH]1 (stereo not shown) | 20% |
| Clc1cc(Cl)cc(Nc2ccnc(Nc3cc(Cl)cc(Cl)c3)n2)c1 [GSK175726] | 40% |
| O=C(Nc1ccc2c(c1)OCO2)NC1CCN(c2ccnc(Nc3ccc(F)cc3)n2)C1 (stereo not shown) [GSK1379724] | 54% |
| CS(=O)(=O)c1ccc(-c2c(-c3ncn[nH]3)sc(N3CCOCC3)c2C#N)cc1 | 28% |
| COc1ccc(C2=C(Nc3cccc(C(=O)O)c3)C(=O)NC2=O)cc1 [SB-390765] | 6% |
| CS(=O)(=O)c1ccc(-c2nc3n(c2-c2ccncc2)CCC3)cc1 [SKF-105942] | 0% |
| C[C@@H]1CCCCN1c1cc(-c2ccc3c(N)n[nH]c3c2)nc(N)n1 [GSK2258759] | 4% |
| COc1ccc2nc(-c3cccc(C)n3)nc(Nc3ccncc3)c2c1 [GSK204919] | 26% |
| O=S(=O)(c1ccc(-c2ccnc3[nH]ccc23)cc1)N1CCCC1 [GSK846226] | 23% |
| Cn1ccc2ncnc(Oc3ccc(NC(=O)Nc4ccccc4)cc3)c21 | 100% |
| Cc1ccc(C(=O)Nc2ccc(Nc3ccnc4cc(-c5ccccn5)ccc34)cc2O)cc1.Cl [GW440146] | 89% |
| COc1ccc(CNC(=O)NC2CCN(c3ccnc(Nc4cc(OC)c(OC)c(OC)c4)n3)C2)cc1 (stereo not shown) [GSK1379748] | 57% |
| Cc1cc(-c2ccc3c(c2)CC[C@@H](N[C@@H](C)c2ccccc2)C3)cnc1N.Cl [GW412617] | 60% |
| Cl.O=C(Nc1cccc(-c2nn3ncccc3c2-c2ccnc(Nc3cccnc3)n2)c1)c1c(F)cccc1F [GSK312879] | 36% |
| COC(=O)c1c(-c2ccccc2)c2cc(OC)ccc2c(=O)n1Cc1ccccc1 | 93.3% |
| O=C(Nc1n[nH]c2nc(-c3nccs3)c(Br)cc12)C1CC1 [SB-742251] | 1% |
| COc1cc(Nc2nccc(N3CCC(NC(=O)Nc4cc(C)ccc4C)C3)n2)cc(OC)c1OC (stereo not shown) [GSK1379762] | 78% |

| SMILES | %Inh |
| --- | --- |
| COc1cccc(NC(=O)NC2CCN(c3ccnc(Nc4ccc(F)cc4)n3)C2)c1 (stereo not shown) [GSK1379721] | 63% |
| Cl.Oc1ccc(-c2nc(-c3ccccc3)[nH]c2-c2ccncc2)cc1 [SB-428218] | 26% |
| Cc1ccc(-c2cc(-c3c[nH]nc3-c3ccccn3)ccn2)cc1 [GW684088] | 23% |
| Nc1ncnc2[nH]c(-c3ccccc3)nc12 [AH5015] | 21% |
| O=C(Nc1n[nH]c2cc(-c3cccc(F)c3F)ccc12)C1CC1 [SB-733894] | 18% |
| Cc1ccc(NC(=O)Nc2cc(C(C)(C)C)nn2-c2ccccc2)cc1 [GSK1014915] | 98.6% |
| Cc1cccc(-c2nc(C)cc(Nc3ccncc3)n2)n1 [GSK257997] | 17% |
| Cn1cncc1-c1ccc2ncnc(Nc3ccc(OCc4ccccc4)cc3)c2c1 [GW320571] | 28% |
| CCn1c(-c2ccccn2)nc2cnccc21 [SB-736398] | 0% |
| Cc1c(Cn2ccn3c(=O)cc(N4CCOCC4)nc23)cccc1C(F)(F)F [GSK2289044] | 10% |
| O=C(O)COc1ncnc2cc(-c3ccc4[nH]ncc4c3)sc12 | 21% |
| O=C(Nc1ccccc1)Nc1cccc(Oc2ccc3nccn3n2)c1 | 100% |
| Cc1ccccc1-n1cnc2c(N)ncnc21 [SKF-97510] | 0% |
| CC(=O)Nc1nc2cnc(Nc3cc(NC(=O)c4cccc(CCC#N)c4)ccc3C)nc2s1 | 99.7% |
| CC1=C(C(=O)Nc2cc3cn[nH]c3cc2F)C(c2ccc(C(F)(F)F)cc2)CC(=O)N1 (stereo not shown) [GSK429286] | 9% |
| COc1ccc(Nc2nccc(-c3cccc(NC(=O)c4cc5cc(F)ccc5[nH]4)c3)n2)cc1 [GSK1229782] | 57% |
| O=C1NC(=O)C(N2CCc3ccccc32)=C1c1ccccc1Cl [SB-373598] | 2% |

Each compound was assayed on LATS1. Details: concentration: 1 μM, replicates: in singlicate; n = 1.

| SMILES | %Inh |
| --- | --- |
| CN1C(=O)C(Nc2ccc(Cl)c(C(=O)O)c2)=C(c2ccc(Cl)cc2)C1=O [SB-404290] | 15% |
| Cc1nnc(-c2ccc3occ(-c4ccc(S(C)=O)cc4)c3c2)[nH]1 (stereo not shown) | 19% |
| Clc1cc(Cl)cc(Nc2ccnc(Nc3cc(Cl)cc(Cl)c3)n2)c1 [GSK175726] | 0% |
| O=C(Nc1ccc2c(c1)OCO2)NC1CCN(c2ccnc(Nc3ccc(F)cc3)n2)C1 (stereo not shown) [GSK1379724] | 0% |
| CS(=O)(=O)c1ccc(-c2c(-c3ncn[nH]3)sc(N3CCOCC3)c2C#N)cc1 | 24% |
| COc1ccc(C2=C(Nc3cccc(C(=O)O)c3)C(=O)NC2=O)cc1 [SB-390765] | 26% |
| CS(=O)(=O)c1ccc(-c2nc3n(c2-c2ccncc2)CCC3)cc1 [SKF-105942] | 0% |
| C[C@@H]1CCCCN1c1cc(-c2ccc3c(N)n[nH]c3c2)nc(N)n1 [GSK2258759] | 23% |
| COc1ccc2nc(-c3cccc(C)n3)nc(Nc3ccncc3)c2c1 [GSK204919] | 0% |
| O=S(=O)(c1ccc(-c2ccnc3[nH]ccc23)cc1)N1CCCC1 [GSK846226] | 0% |
| Cn1ccc2ncnc(Oc3ccc(NC(=O)Nc4ccccc4)cc3)c21 | 16% |
| Cc1ccc(C(=O)Nc2ccc(Nc3ccnc4cc(-c5ccccn5)ccc34)cc2O)cc1.Cl [GW440146] | 0% |
| COc1ccc(CNC(=O)NC2CCN(c3ccnc(Nc4cc(OC)c(OC)c(OC)c4)n3)C2)cc1 (stereo not shown) [GSK1379748] | 0% |
| Cc1cc(-c2ccc3c(c2)CC[C@@H](N[C@@H](C)c2ccccc2)C3)cnc1N.Cl [GW412617] | 0% |
| Cl.O=C(Nc1cccc(-c2nn3ncccc3c2-c2ccnc(Nc3cccnc3)n2)c1)c1c(F)cccc1F [GSK312879] | 2% |
| COC(=O)c1c(-c2ccccc2)c2cc(OC)ccc2c(=O)n1Cc1ccccc1 | 31% |
| O=C(Nc1n[nH]c2nc(-c3nccs3)c(Br)cc12)C1CC1 [SB-742251] | 24% |
| COc1cc(Nc2nccc(N3CCC(NC(=O)Nc4cc(C)ccc4C)C3)n2)cc(OC)c1OC (stereo not shown) [GSK1379762] | 0% |

| SMILES | %Inh |
| --- | --- |
| COc1cccc(NC(=O)NC2CCN(c3ccnc(Nc4ccc(F)cc4)n3)C2)c1 (stereo not shown) [GSK1379721] | 0% |
| Cl.Oc1ccc(-c2nc(-c3ccccc3)[nH]c2-c2ccncc2)cc1 [SB-428218] | 0% |
| Cc1ccc(-c2cc(-c3c[nH]nc3-c3ccccn3)ccn2)cc1 [GW684088] | 0% |
| Nc1ncnc2[nH]c(-c3ccccc3)nc12 [AH5015] | 0% |
| O=C(Nc1n[nH]c2cc(-c3cccc(F)c3F)ccc12)C1CC1 [SB-733894] | 0% |
| Cc1ccc(NC(=O)Nc2cc(C(C)(C)C)nn2-c2ccccc2)cc1 [GSK1014915] | 31% |
| Cc1cccc(-c2nc(C)cc(Nc3ccncc3)n2)n1 [GSK257997] | 0% |
| Cn1cncc1-c1ccc2ncnc(Nc3ccc(OCc4ccccc4)cc3)c2c1 [GW320571] | 0% |
| CCn1c(-c2ccccn2)nc2cnccc21 [SB-736398] | 0% |
| Cc1c(Cn2ccn3c(=O)cc(N4CCOCC4)nc23)cccc1C(F)(F)F [GSK2289044] | 0% |
| O=C(O)COc1ncnc2cc(-c3ccc4[nH]ncc4c3)sc12 | 0% |
| O=C(Nc1ccccc1)Nc1cccc(Oc2ccc3nccn3n2)c1 | 0% |
| Cc1ccccc1-n1cnc2c(N)ncnc21 [SKF-97510] | 0% |
| CC(=O)Nc1nc2cnc(Nc3cc(NC(=O)c4cccc(CCC#N)c4)ccc3C)nc2s1 | 21% |
| CC1=C(C(=O)Nc2cc3cn[nH]c3cc2F)C(c2ccc(C(F)(F)F)cc2)CC(=O)N1 (stereo not shown) [GSK429286] | 0% |
| COc1ccc(Nc2nccc(-c3cccc(NC(=O)c4cc5cc(F)ccc5[nH]4)c3)n2)cc1 [GSK1229782] | 5% |
| O=C1NC(=O)C(N2CCc3ccccc32)=C1c1ccccc1Cl [SB-373598] | 0% |
